Measured values from PubChem BioAssay AID2685 (National Center for Advancing Translational Sciences (NCATS), 2010).
The campaign covered roughly 320,000 compounds. About 2,100 (0.66%) were called active. About 53% were inconclusive and are not listed. This is one part of a sample in which actives are shown more often than they occur. The call rests on the fitted dose curve; in most records, active means well fitted inhibition curve with a large enough effect in the signal ratio, with a control signal flat (not every such curve was filed as active); inconclusive means small, poorly fitted or top-dose-only effect, or effect the other way, or a change in a side signal; inactive means flat fitted curve, though single readings scatter; the % refers to the signal ratio.

Assay: qHTS Assay for Lipid Storage Modulators in Drosophila S3 Cells;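 on cell number change: cells counted by Cell Tracker Red CMTPX staining in the red channel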; on lipid storage change, negative = inhibition: on the % scale 0 is the no-effect control and ±100 the full control effect
Details: BODIPY lipid droplet fluorescence, 18-24 h, cells fed with added oleic acid; cell number change: measured here: cell count max response; series mostly up to 46.1 µM; lipid storage change, negative = inhibition: at the top concentration
Method in brief: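 Laser-scanning cytometry quantifies lipid droplet accumulation (500–530 nm total intensity; droplet/cell object ratio) in oleic acid-fed (400 uM added) Drosophila S3 cells treated with a concentration series. 20 uM Triacsin C defined 100% inhibition.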
Potency means the concentration at half of the fitted maximal effect.

SMILES | outcome | cell number change [%] | lipid storage change, negative = inhibition | Potency
COc1ccc(C(=O)N2CCC(=O)N(C(CO)Cc3ccccc3)CC2)cc1 (stereo not drawn) | inactive | -2.26 |  | 
COc1ccc(C2CC(=O)N(CC(=O)NCC3CCCO3)c3ccccc3S2)cc1 (stereo not drawn) |  | 0.213 | 5.52% (inactive) | 
CCOc1ccc(CN(C)C(=O)[C@H](Cc2ccccc2)NC(=O)OCc2ccccc2)cc1OC |  | 6.3 |  | 8.2 µM (active)
COc1ccc(CNC(=O)CCn2c(=O)c3cccn3c3ccc(F)cc32)cc1 |  | -3.83 |  | 5.8 µM (active)
CCCCCOCC(O)CCC(=O)NN (stereo not drawn) |  | -19 | -1.04% (inactive) | 
O=C1CCCN1S(=O)(=O)c1ccccc1 |  | -14.6 | -16.7% (inactive) | 
COc1ccc(/C=C/C(=O)N2CCNC(=O)C2)c(OC)c1 |  |  | -28.8% (inactive) | 
COC(=O)c1c(C)[nH]c(C(=O)/C=C/c2ccc(C)cc2)c1C |  | 11.4 | -0.587% (inactive) | 
Cc1cccc(C(=O)N/N=C/c2ccncc2)c1 |  | -0.828 | 3.87% (inactive) | 
CCC(CC)C(=O)Nc1nnc(S(=O)(=O)N2CCCc3ccccc32)s1 |  | -8.08 | 20.3% (inactive) | 
CCNC(=O)COc1ccc(/C=C2\COc3ccccc3C2=O)cc1OC |  |  |  | 3.66 µM (active)
Cc1cccc(/C=C/c2nc3ccccc3c(=O)[nH]2)c1 |  | -2.24 | -2.08% (inactive) | 
CCOc1ccccc1CNC(=O)CCCn1ncn2c(cc3occc32)c1=O |  | -5.42 |  | 29.1 µM (active)
O=C(NCc1ccco1)C1CCCN1C(=O)Nc1ccc(Br)cc1 (stereo not drawn) |  | 13.3 |  | 7.31 µM (active)
CCN(CC(=O)Nc1ccccc1C(F)(F)F)C(=O)c1ccc(=O)n(Cc2ccccc2)n1 |  | 22.5 | 7.12% (inactive) | 
O=C(C1CCN(Cc2cccs2)CC1)N1CCN(Cc2ccc3c(c2)OCO3)CC1 |  | 20.4 | 2.29% (inactive) | 
O=C(O)CCCc1ccc2ccc3cccc4ccc1c2c34 |  | 11.3 | 7.63% (inactive) | 
CN(C(=O)c1ccc(F)c(S(=O)(=O)N2CCOCC2)c1)C1CCCCC1 |  | 0.139 | 24.8% (inactive) | 
CCC(=O)NC(=S)Nc1ccc(NC(=O)c2ccc(Br)o2)cc1 |  | -10.2 | -15.2% [at 9.22 µM] (inactive) | 
Cc1c2ccccc2nc2c(F)c(N(C)C)c(F)c(F)c12 |  | -4.76 | -15.5% (inactive) | 
Cc1ccc(N(C(C)C(=O)O)S(=O)(=O)c2c(C)n[nH]c2C)cc1 (stereo not drawn) |  | 2.85 | 14.2% (inactive) | 
COc1ccc([C@@H]2[C@@H]3C(=O)N(C(C)(C)C)C(=O)[C@@H]3[C@]3(C)C(=O)N(c4ccc(C(F)(F)F)cc4)C(=O)N23)cc1 |  | 14.7 | -1.6% (inactive) | 
Cc1ccc(C(=O)Nc2onc(C)c2C#N)cc1 | inactive |  |  | 

SMILES | outcome | cell number change [%] | lipid storage change, negative = inhibition | Potency
CCN(c1ccccc1)S(=O)(=O)c1c[nH]c2ccc([N+](=O)[O-])cc12 |  | -8.56 |  | 5.8 µM (active)
O=C(N/N=C/C=C/c1ccc([N+](=O)[O-])cc1)C1COc2ccccc2O1 (stereo not drawn) |  | -22.4 | 1.32% (inactive) | 
CCN(CC)c1ccc(C2NC(=O)NC(C)=C2C(=O)Nc2ccccc2)cc1 (stereo not drawn) |  | -25.6 |  | 1.64 µM (active)
CC1CCN(C(=O)CCNS(=O)(=O)c2ccccc2)CC1 |  | 9.54 | -3.73% (inactive) | 
CC(C)=C(NC(=O)c1ccccc1)C(=O)NC(Cc1ccccc1)C(=O)O (stereo not drawn) |  | -15 |  | 1.16 µM (active)
COc1ccc2c(c1)sc1nc(=O)ccn12 |  | 21.5 | -19.5% (inactive) | 
CCOc1ccc(N2CC(C(=O)NCc3nnnn3-c3ccc(C)c(C)c3)CC2=O)cc1 (stereo not drawn) | inactive | 12.6 |  | 
O=C(CN1C(=O)NC2(CCCCCC2)C1=O)NCc1cccs1 |  | -8.23 | 1.88% (inactive) | 
CCc1ccc(-n2cnc3cc(C(=O)NCC(OC)OC)ccc32)cc1 |  | 2.84 | 1% (inactive) | 
Nc1c(C(=O)c2cccs2)sc2nsc(SCCN3CCCCC3)c12 |  | 11.5 |  | 13 µM (active)
O=[N+]([O-])c1cccc(S(=O)(=O)N/N=C\c2ccc3c(c2)OCO3)c1 |  | -21.8 | -28.7% (inactive) | 
O=C(O)CCC(=O)Nc1ccc(OCC2CCCO2)cc1 (stereo not drawn) | inactive | 20.5 |  | 
COc1ccc(CC(=O)Nc2ccc(C(=O)Nc3ccccc3C(=O)O)cc2)cc1OC |  | 17.1 | 13.2% (inactive) | 
CC(=O)N[C@H](C(=O)N[C@@H](C)C(=O)N[C@H](C#N)CC(=O)O)C(C)C |  | 8.31 | 11.1% (inactive) | 
O=C(O)c1ccc2nc(-c3ccccc3)c(-c3ccccc3)nc2c1 |  | -2.52 | -8.03% (inactive) | 
CN(C(=O)CC1C(=O)NCCN1Cc1ccc(F)c(F)c1)C1CCOCC1 (stereo not drawn) | inactive | 1.07 |  | 
Cc1c(NC(=O)c2n[nH]c(=O)c3ccccc23)c(=O)n(-c2ccccc2)n1C |  | 5.44 | -4.65% (inactive) | 
COC(=O)c1ccc(COc2cc([N+](=O)[O-])cc3cccnc23)o1 |  | 5.31 | -4.43% (inactive) | 
Cc1ccc(C(=O)NCc2ccco2)cc1S(=O)(=O)N1CCCC1 |  | 15 | -9.67% (inactive) | 
C/C(=N\Nc1ccc([N+](=O)[O-])cc1)c1ccc2c(c1)OCO2 |  | -16.9 | -8.87% (inactive) | 
C(=N\N1CCN(Cc2ccccc2)CC1)/c1cccnc1 |  | 3.04 | 10.3% (inactive) | 
O=C(c1ccc(OC2CCN(CCc3ccccc3)CC2)cc1)N1CCCC(CO)C1 (stereo not drawn) | inactive | 4.02 |  | 
CCCN(CCC)S(=O)(=O)c1ccc2c(c1)CCCN2C(C)=O |  | -13.4 | 13.4% (inactive) | 

SMILES | outcome | cell number change [%] | lipid storage change, negative = inhibition | Potency
CCN1CCN(Cc2ccc(NC(=O)c3ccc(C)c(NC(=O)c4ccc5n[nH]nc5c4)c3)cc2C(F)(F)F)CC1 |  |  | 17.7% (inactive) | 
Clc1ccc(N2CCN(c3cnc4ccccc4n3)CC2)cc1 | inactive | -5.19 |  | 
Cc1ccc(C)c(NS(=O)(=O)c2ccc(-c3ccc(=O)[nH]n3)o2)c1 |  | -3.63 | -0.445% (inactive) | 
O=C(Nc1ncccn1)c1ccc([N+](=O)[O-])o1 | inactive | -11.9 |  | 
CCN(CC)C(=O)CSc1nc(N)c(C#N)c(-c2cccs2)c1C#N |  | -4.19 | -6.5% (inactive) | 
Cc1cc(C)nc(NS(=O)(=O)c2ccc(NC(=O)COc3ccccc3F)cc2)n1 |  | 12.7 | 13.6% (inactive) | 
O=C(Cc1cccc2ccccc12)Nc1ccc(N2CCOCC2)cc1 |  | -1.09 | -10.4% (inactive) | 
COc1cccc(/C=C2\Sc3ccc(C(=O)NCc4cccnc4)cc3N(C)C2=O)c1 |  | -1.61 | 0.131% (inactive) | 
Cc1cccc(N(Cc2cc(=O)[nH]c3ccccc23)C(=O)CCl)c1 |  | -1.53 |  | 20.6 µM (active)
CN(C)c1ccc(/C=N/NC(=O)c2ccc(CN3C(=O)c4cccc5cccc3c45)cc2)cc1 |  | 10.4 | 13% (inactive) | 
COc1cccc(C(=O)N(Cc2nc(-c3cccc(C)c3)no2)C(C)C)c1OC |  | -16.8 |  | 18.4 µM (active)
Cc1ccccc1NC(=O)CSc1ccc(-c2ccco2)nn1 | inactive | -9.57 |  | 
CN(C)S(=O)(=O)c1cc(NC(=O)c2ccc(-n3ccnc3)c([N+](=O)[O-])c2)ccc1Cl |  | 5.46 |  | 20.6 µM (active)
O=C(NC1CCSC1=O)c1ccc(Cl)cc1 (stereo not drawn) |  | 12 | -0.574% (inactive) | 
COCCN1C(=O)N[C@@H](c2ccco2)C(C(C)=O)=C1C |  | 3.8 | -6.07% (inactive) | 
Cc1cc(NC(=O)c2ccco2)ccc1NC(=O)c1ccco1 |  | 11.3 | -6.74% (inactive) | 
C=CCn1c(=O)c(C(=O)Nc2ccccc2C)c(O)c2ccccc21 |  | -12.3 |  | 18.4 µM (active)
CC[n+]1c(C)sc2cc(C)ccc21 |  | -15.5 | -0.992% (inactive) | 
Nc1ccc(C(=O)OCCCc2nc3cc4ccccc4cc3[nH]2)cc1 |  | -15.5 |  | 25.9 µM (active)
COc1ccccc1C(=O)N/N=C(\C)CC(=O)Nc1ccc2c(c1)OCCO2 |  | 22.4 |  | 16.4 µM (active)
COc1cc(Cl)c(S(=O)(=O)NCCCn2ccnc2)cc1Cl | inactive | 29 |  | 
Cn1c(SCC(=O)NCc2ccco2)nnc1-c1ccccc1 |  | -3.55 | -2.43% (inactive) | 
Cc1cccc(C(=O)Nc2ccc(C)c(OC(=O)c3cccc(C)c3)c2)c1 |  | -20.4 | 0.347% (inactive) | 

SMILES | outcome | cell number change [%] | lipid storage change, negative = inhibition | Potency
O=[N+]([O-])c1cc([N+](=O)[O-])c(N2CCCCCC2)cc1NCCO |  | -19.4 | -14% (inactive) | 
Cc1ccc(NC(=O)CCc2c(C)nn(-c3ccc(N4CCCCC4)nn3)c2C)cc1 | inactive |  |  | 
COCCNC(=O)c1cccc2c1-c1ccccc1C2=O |  | -10.2 | -7.63% (inactive) | 
O=C(Nc1ccc(F)c(F)c1)c1ccc2c(c1)OCO2 |  | -8.99 | -1.25% (inactive) | 
O=S(=O)(NCC(c1cccs1)N1CCc2ccccc2C1)c1ccccc1 (stereo not drawn) |  | 2.02 | -15.3% [at 0.0737 µM] (inactive) | 
CCOc1ccc(-c2cc(CCCC(=O)NCc3ccco3)no2)cc1 |  | 7.38 | 21.6% (inactive) | 
COc1ccc(-n2nnc3c(=O)n(CC(=O)N4CCCCC4)cnc32)cc1 | inactive |  |  | 
O=C(CCC(=O)N1CCOc2ccccc21)Nc1cc(F)ccc1F |  | -2.02 | -28.3% (inactive) | 
CCN1CCN(C(=S)c2ccc(Br)cc2)CC1 | inactive | -1.28 |  | 
O=C1CCCC(O)=C1N=Nc1c(Cl)cc(Cl)cc1Cl |  | 2.67 | 17.9% (inactive) | 
O=C(NCCCN1CCOCC1)C(=O)NCC1OCCN1S(=O)(=O)c1cc(F)ccc1F (stereo not drawn) |  | 10.3 | 4.03% (inactive) | 
Cc1cc(C(=O)CN2C(=O)C(=O)N(C3CCCC3)C2=O)c(C)n1CCc1ccc(F)cc1 |  | -15.3 |  | 20.6 µM (active)
CC(=O)c1nn(-c2ccc(Cl)cc2)c(=O)[nH]c1=O | inactive |  |  | 
COc1cc([N+](=O)[O-])ccc1N/C=C/C(=O)c1cccs1 |  | -11.2 |  | 11.6 µM (active)
COc1ccc(NC2CCCN(C(=O)CCN3CCCC3=O)C2)cc1 (stereo not drawn) |  | 24.3 | 8.07% (inactive) | 
Cc1cccc(OCC(=O)O/N=C(\N)c2ccccn2)c1C |  | -6.52 | -9.68% (inactive) | 
CCn1c(COc2ccccc2C(N)=O)nc2ccccc21 |  | -13.5 | -2.01% (inactive) | 
Fc1ccccc1CNc1ccc(Cl)cc1 |  | -4.41 | 12.9% (inactive) | 
CC(C)CCNC(=O)CN(Cc1ccco1)C(=O)c1snc(C(N)=O)c1N | inactive | 8.95 |  | 
C=CCN1c2ccccc2[C@]23C[C@@H](C(=O)OC)N=C2NC(C(=O)OC)=C(C(=O)OC)[C@H]13 |  | 33.7 | 7.18% (inactive) | 
Cc1ccc(NC(=O)CSc2nnc(C3CC3)n2N)cc1S(=O)(=O)N1CCOCC1 |  | 12.4 | 8.03% (inactive) | 
